Screening data from PubChem BioAssay.
RECQ1 inh-1 – qHTS Assay for Inhibitors of RecQ-Like Dna Helicase 1 (RECQ1); ATP-dependent DNA helicase Q1 (Homo sapiens), P46063; RECQ1 DNA unwinding, red fluorescence kinetic read; Potency, µM (series often up to 57.3 µM), for inactives: at the highest dose activity, negative = inhibition, actives largely listed as inhibitors; actives 0.54% (n = 240,000); AID 2549, 2010;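 also: plate controls were vehicle for no effect and no enzyme for full effect; nearly all actives have a fitted effect of over 30% in size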
Target sequence (P46063 whole entry, looked up): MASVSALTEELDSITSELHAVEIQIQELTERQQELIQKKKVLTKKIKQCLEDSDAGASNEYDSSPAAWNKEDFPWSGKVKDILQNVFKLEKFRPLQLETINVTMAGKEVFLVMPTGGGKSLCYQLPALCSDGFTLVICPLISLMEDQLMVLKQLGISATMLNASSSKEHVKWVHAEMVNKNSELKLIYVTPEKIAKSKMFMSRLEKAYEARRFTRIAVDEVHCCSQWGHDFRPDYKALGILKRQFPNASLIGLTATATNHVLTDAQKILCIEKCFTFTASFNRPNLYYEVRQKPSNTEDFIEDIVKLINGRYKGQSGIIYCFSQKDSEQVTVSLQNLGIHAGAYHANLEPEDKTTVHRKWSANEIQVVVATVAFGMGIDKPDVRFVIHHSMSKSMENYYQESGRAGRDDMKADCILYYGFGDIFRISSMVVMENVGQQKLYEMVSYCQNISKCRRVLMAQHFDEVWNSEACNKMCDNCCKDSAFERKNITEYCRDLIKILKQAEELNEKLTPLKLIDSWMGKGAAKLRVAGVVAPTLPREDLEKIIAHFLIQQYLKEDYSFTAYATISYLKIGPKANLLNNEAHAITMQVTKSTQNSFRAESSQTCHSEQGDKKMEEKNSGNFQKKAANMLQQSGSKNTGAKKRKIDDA
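RECQ1T1 50 nM; forked duplex (20 bp + 30-nt ss tails) 200 nM, ATP 2 mM final; pH 8.0, 2 mM MgCl2, 2.5 ug/ml poly(dI-dC); 15 min compound preincubation; discontinuous kinetic read over 2 h at RT.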
FEN1 inhibitor – qHTS Assay for the Inhibitors of Human Flap endonuclease 1 (FEN1). P39748. Recombinant FEN1 flap cleavage, fluorescence, 15 min. Potency, µM (top dose mostly 114 µM), inactives show at the highest dose activity change, negative = inhibition, most hits filed as inhibitors. actives 0.35% (n = 390,000). AID 588795, 2011; also: nearly all actives have a fitted effect of over 65% in size
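FEN1 at 10 nM, compound pretreatment for 15 min (room temperature), 50 nM final substrate to initiate; endpoint reads at 0 and 15 min; DMSO-only plates used as vehicle background.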
PGK inhibitor – qHTS Assay to Find Inhibitors of Phosphoglycerate Kinase. Phosphoglycerate kinase, glycosomal (Trypanosoma brucei brucei), P07378. PGK/GAPDH coupled, Kinase-Glo luminescence, 60 min. Potency, µM (series often up to 57.5 µM), for inactives: top-dose activity change, negative = inhibition, hits mostly inhibitors. actives 0.043% (n = 380,000); also: nearly all actives have a fitted effect of over 60% in size
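Luminescent ATP detection (Kinase-Glo Plus) follows a 60-minute room-temperature incubation, with wells lacking PGK as controls. Buffer: 100 mM TEA (pH 7.6), 5 mM MgCl2, 0.01% Tween-20. Coupling enzyme GAPDH (100 nM final) supplies unstable 1,3-BPG in-well.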
GLS inhibitor – qHTS for Inhibitors of Glutaminase (GLS). Potency, µM (highest dose often 45.5 µM), without a hit: at the highest dose activity change, negative = inhibition, actives largely listed as inhibitors. actives 0.21% (n = 410,000). GLS enzymatic activity, qHTS titration. AID 624170, 2012. Glutaminase kidney isoform, mitochondrial (Homo sapiens), O94925
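hKGA in 45 mM KH2PO4 pH 8.2, 0.02% Tween-20 with pin-transferred compounds; 1 mM L-glutamine (stock) plus glutamate oxidase/HRP/Amplex Red coupling added. Fluorescence read initially and after 30 min at RT.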
APE1 inh – qHTS Assay for Inhibitors of the Human Apurinic/apyrimidinic Endonuclease 1 (APE1); DNA repair nuclease/redox regulator APEX1 (Homo sapiens), P27695; recombinant APE1, TAMRA/BHQ-2 abasic DNA cleavage fluorescence; Potency, µM (titrated, usually from 65.8 µM), for the others: at the highest dose activity change, negative = inhibition, hits mostly inhibitors; actives 0.35% (n = 350,000);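 also: plate controls were vehicle for no effect and reference inhibitor for full effect; nearly all actives have a fitted effect of over 55% in size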
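Activity was derived from the fluorescence gain between first and third kinetic reads (60 s intervals, ex 525/em 598 nm) after 50 nM THF-abasic TAMRA/BHQ-2 duplex was added to 0.75 nM APE1 preincubated 15 min with compound.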
BLM inh – qHTS Assay for Inhibitors of Bloom's syndrome helicase (BLM) | Potency, µM (titrated, usually from 56.1 µM), for the others: at the highest dose activity change, negative = inhibition, usual class: inhibitors | AID 2528, 2010 | recombinant BLM DNA unwinding, fluorescence dequenching | actives 0.2% (n = 350,000);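 also: plate controls were vehicle for no effect and no enzyme for full effect; nearly all actives have a fitted effect of over 35% in size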
RECQ1 conf – Confirmation qHTS Assay for Inhibitors of RecQ-Like Dna Helicase 1 (RECQ1). Potency, µM (series often up to 229 µM), inactives show top-dose activity change, negative = inhibition, hits mostly inhibitors. shares compounds with RECQ1 inh-1. actives 28% (n = 610). RECQ1 helicase DNA unwinding, fluorescence. AID 2708, 2010; also: nearly all actives have a fitted effect of over 45% in size
ADP FP counter – Counterscreen for RECQ1 Inhibitors: ADP Fluorescence Polarization Displacement Assay; shares compounds with RECQ1 inh-1; ADP fluorescence polarization displacement counterscreen; Potency, µM (titrated, usually from 228 µM), without a hit: at the top dose activity change, negative = inhibition, most hits filed as inhibitors; actives 27% (n = 530); AID 2711, 2010; also: nearly all actives have a fitted effect of over 45% in size
RECQ1 inh-2 – Confirmation qHTS Assay for Inhibitors of RecQ-Like Dna Helicase 1 (RECQ1) - Round 2 Cherry Picks. recombinant RECQ1 DNA unwinding, red fluorescence. actives 15% (n = 1,100). shares compounds with RECQ1 inh-1. Potency, µM (highest dose often 119 µM), for the others: top-dose activity, negative = inhibition, actives largely listed as inhibitors. AID 504841, 2011; also: nearly all actives have a fitted effect of over 50% in size
* = called active by the depositor; i = inactive; ? = inconclusive; . = no result given; + = active, no number; ! = not confirmed by another sample; [ ] = dose if it differs, or a comment. In the library only some 0.86% were active in any assay of this set; here they are far more common. Calls follow the shape of the dose curve; as a rule, active = well fitted curve in the direction sought with a large enough effect; inconclusive = small, poorly fitted or top-dose-only effect, or another doubt; inactive = no such curve, though single readings can be large; an effect the other way counts as inactive or inconclusive. Unless noted, % is scaled to controls: 0 for no effect and ±100 for the full control effect; potency is read from the fitted curve at half-maximal effect.

SMILES	RECQ1 inh-1	FEN1 inhibitor	PGK inhibitor	GLS inhibitor	APE1 inh	BLM inh	RECQ1 conf	ADP FP counter	RECQ1 inh-2
O=c1[nH]c2cc3c(cc2cc1CN(Cc1ccccc1)Cc1nnnn1Cc1ccco1)OCCO3	?	-19%	2%	-10%	-8%	-27%	.	.	.
Cc1ccnc2ccc(Br)cc12	.	19%	.	.	.	.	.	.	.
CC(=O)OC1CC[C@@]2(C)C(=CC[C@H]3[C@@H]4CC[C@H](C(C)=O)[C@@]4(C)CC[C@@H]32)C1 (stereo partly specified)	-4%	.	.	.	-1%	-4%	.	.	.
O=C(O)/C=C(/CC(=O)O)C(=O)O	.	.	.	9%	.	.	.	.	.
O=C1c2cccc([N+](=O)[O-])c2C(=O)N1CCO	-3%	20%	i	-2%	10%	-8%	.	.	.
N#C/C(=C\c1ccc(N2CCOCC2)c([N+](=O)[O-])c1)c1nc2ccccc2[nH]1	10%	?	-2%	4%	?	-19%	.	.	.
Cc1cc(C)n2nc(C(=O)OCC(=O)c3cc(C)n(C)c3C)nc2n1	?	-7%	-14%	?	-10%	-15%	.	.	?
CC(C)(C)n1ncc2c(=O)n(Cc3cccc(Oc4ccccc4)c3)cnc21	.	5%	.	.	-3%	.	.	.	.
CCCCn1c(CCC(=O)O)nc2cc(S(=O)(=O)N(CC)CC)ccc21	-25%	-1%	-2%	-2%	-2%	-4%	89µM*	11%	.
O=C(O)CSC1CC(=O)N(c2ccc(Cl)cc2)C1=O (stereo unspecified)	-3%	-1%	-1%	8%	3%	0%	.	.	.
Cc1cc(=O)c2c(O)c3c(O)cc(O)c4c5c(O)cc(O)c6c(O)c7c(=O)cc(C)c8c1c2c(c34)c(c65)c78	0.56µM*	.	.	.	3.2µM*	20µM*	?	0.14µM*	.
Cc1cccc(/C=C/C(=O)c2cc(Br)ccc(=O)c2O)c1	?	?	i	24%	-12%	-17%	.	.	?
CC1CCCCC1NC(=O)COC(=O)c1c2c(nc3ccccc13)/C(=C/c1ccco1)CC2 (stereo unspecified)	13µM*	?	-10%	-23%	?	?	1%[114 µM]	.	?
COc1ccc(Cn2nnnc2C(c2cccnc2)N2CCN(c3ccc(O)cc3)CC2)cc1 (stereo unspecified)	1.3µM*	1%	.	47%	10%	-2%	0%[114 µM]	8%[91.9 µM]	0%
COc1cc(/C=C/c2nc3ccccc3nc2/C=C/c2cc(OC)c(OC)c(OC)c2)cc(OC)c1OC	.	-4%	.	.	.	.	.	.	.
CCOC(=O)CN1C(=O)S/C(=C/C=C/c2ccc(N(C)C)cc2)C1=O	25µM*	-12%	i	7%	-6%	?	.	.	32µM*
COCCn1c(N)c(C(=O)NCC2CCCO2)c2nc3ccccc3nc21 (stereo unspecified)	?	-11%	5%	4%	?	?	.	.	-10%
COc1cc(/C=C2/C=Cc3ccccc32)ccc1N(C)C	.	-26%	.	.	.	.	.	.	.
O=CNc1ccc(/C=C/c2ccnc3ccccc23)cc1	.	-15%	.	.	.	.	.	.	.
O=C1OC(c2ccc(F)cc2)=C/C1=C\c1ccc([N+](=O)[O-])o1	22µM*	.	.	.	3%	-23%	-5%[114 µM]	.	.
CCOC(=O)c1ccc(OCCN2C[C@H](O)[C@@H](O)[C@H](O)[C@H]2CO)cc1	.	.	.	-3%	.	.	.	.	.
COc1ccc(-c2nnc(Nc3ccc(OC)c(C(N)=O)c3)c3ccccc23)cc1	.	?	i	6%	.	-16%	.	.	.
Cc1ccc(-n2c(-c3ccco3)n[nH]c2=S)cc1	i	-3%	-4%	-10%	13%	-2%	.	.	.
CCCCC1=CC2=CC(=O)C(C)(OC(=O)CC)C(=O)C2=CN1Cc1ccco1 (stereo unspecified)	?	-4%	-1%	?	?	-6%[12.4 µM]	.	.	-11%
CN1CC(O)C2=CC(=O)C(=O)C=C21 (stereo unspecified)	2.8µM*	.	.	.	0.4µM*	.	+	10µM*	.
SMILES	RECQ1 inh-1	FEN1 inhibitor	PGK inhibitor	GLS inhibitor	APE1 inh	BLM inh	RECQ1 conf	ADP FP counter	RECQ1 inh-2
O=C(CCN1C(=O)/C(=C/c2ccc(Cl)cc2)SC1=S)Nc1cccc(C(=O)O)c1	.	?	?	3%	?	?	.	.	.
Cc1ccc(N2C(=O)/C(=C/c3cccnc3)SC2=S)cc1	i	3%	7%	-1%	0%	2%	.	.	.
Cc1ccc(N2NC(=O)/C(=C/c3ccc(-c4ccc(Cl)c(C(=O)O)c4)o3)C2=O)cc1C	i	-1%	-8%	?	-10%	-4%	.	.	.
CCC(=O)OCCNc1cc(Sc2nc3ccccc3[nH]2)c2nonc2c1[N+](=O)[O-]	-17%	-23%	-10%	?	?	-4%	.	.	.
CC(=O)NC(CCC(N)=O)C(=O)O (stereo unspecified)	.	.	.	-6%	.	.	.	.	.
Cc1nnc2ccc(-c3ccc(NC(=O)Cc4cccs4)cc3)nn12	32µM*	-8%	1%	15%	?	-12%	.	.	-29%
OC[C@@H](O)[C@H](O)[C@H](O)[C@@H](O)CO	.	.	.	.	11%	.	.	.	.
